Only a selection was taken, and hits are over-represented in it overall.
Pf apPOL inh: Pf-apPOL inhibitors, biochemical, fluorescence | inhibition, % at 10 µM | AID 1794808, 2022 | 210,000 tested, 0.25% active | Recombinant Pf-apPOL, molecular beacon fluorescence, 1.5 h
mHTT CaM bind: mutant huntingtin-calmodulin interaction inhibitors – biochemical, AlphaScreen, primary screen; 190,000 tested, 3.6% active; inhibition, % at 15 µM; AID 1671202, 2021; P42858; AlphaScreen His-mHTT/GST-CaM binding, luminescence;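 further: 0% = both proteins with DMSO and 100% = one protein alone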
Active calls of the source: *. No stated cut-off is given here; in the data, active means inhibition above about 50%; inactive means the rest.

Results for COc1ccccc1CCNCc1ccc2c(c1)OCO2 ?
Pf apPOL inh: -10; mHTT CaM bind: 1

How did CSC(=NC(N)=N[N+](=O)[O-])Nc1ccc(C)c(C)c1 do in these assays?
Pf apPOL inh: -1

Results for COc1ccc(CN2CCC(N)C2)cn1 (stereo not given) ?
Pf apPOL inh: -3; mHTT CaM bind: 15

What do the screens show for `COc1ccc(/C=C/[N+](=O)[O-])cc1`?
Pf apPOL inh: 4; mHTT CaM bind: 26

How did CCC(=O)Nc1ccc(Cl)cc1C(=O)c1ccccc1 do in these assays?
Pf apPOL inh: -3; mHTT CaM bind: 0

How did COc1cccc(N2CCN(Cc3ccc([N+](=O)[O-])cc3)CC2)c1 do in these assays?
Pf apPOL inh: 1; mHTT CaM bind: 42

What do the screens show for `COc1cccc(CN2CCN(c3ccc(F)cc3)CC2)c1OC`?
Pf apPOL inh: 58*; mHTT CaM bind: 6

Results for CCC(=O)N1N=C2C3CCN(CC3)C2C1c1ccc(Br)cc1 (stereo not given) ?
Pf apPOL inh: -4; mHTT CaM bind: -10

Results for CN(C)CC#CCNC(=O)CC1CCCC1 ?
Pf apPOL inh: -5; mHTT CaM bind: -5

What do the screens show for `CC(C)CN1CCCC(c2n[nH]c(C3CC3)n2)C1` (stereo not given)?
Pf apPOL inh: 2; mHTT CaM bind: -5

What do the screens show for `Cc1cccc(N2CCN(Cc3ccc(N(C)C)cc3)CC2)c1C`?
Pf apPOL inh: -14; mHTT CaM bind: 67*

Results for COc1ccc(C2C3C(=NN2C(C)=O)C2CCN3CC2)cc1OC (stereo not given) ?
Pf apPOL inh: -4; mHTT CaM bind: -6

How did CCN1C(=O)NC(=O)/C(=C/c2cn(CC(=O)N3CCCC3)c3ccccc23)C1=O do in these assays?
Pf apPOL inh: -5; mHTT CaM bind: 5

What do the screens show for `O=[N+]([O-])c1ccc(N2CCNCC2)cc1NCCc1ccccc1`?
Pf apPOL inh: -3; mHTT CaM bind: 91*

Results for CN(C)/C=C/c1c(C=O)c2cc([N+](=O)[O-])ccc2n1Cc1ccccc1 ?
Pf apPOL inh: -56; mHTT CaM bind: 100*

Results for Cc1cccc(NC(=O)CN2C(=O)CN=C(c3ccccc3)c3cc(Cl)ccc32)c1C ?
Pf apPOL inh: -20; mHTT CaM bind: 54*

What do the screens show for `O=C1NC(=S)NC(=O)C1=Cc1ccco1`?
Pf apPOL inh: 91*

What do the screens show for `Cc1ccc(CC2C(=O)N(C)C(=O)N(C)C2=O)s1`?
Pf apPOL inh: -6; mHTT CaM bind: 7

Results for O=c1oc2ccccc2c2c1C(c1ccc(O)cc1)c1c(c3ccccc3oc1=O)O2 ?
Pf apPOL inh: 69*; mHTT CaM bind: 96*

Results for CCc1cc2c(cc1-c1cc(-c3ccccc3)c3cc(Cl)ccc3n1)C(C)(C)CCC2(C)C ?
Pf apPOL inh: -11

What do the screens show for `C=CCSc1nc2ccccc2c(=O)n1-c1cccc(F)c1`?
Pf apPOL inh: -7; mHTT CaM bind: -3

How did O=C(CN1C(=O)CN=C(c2ccccc2)c2cc(Cl)ccc21)Nc1ccccc1C(F)(F)F do in these assays?
Pf apPOL inh: -6; mHTT CaM bind: 26

How did CC12CN3CC(C)(CN(C1)C3c1ccncc1)C2=O (stereo not given) do in these assays?
Pf apPOL inh: -5; mHTT CaM bind: 2

Results for C=CCOc1ccc(CC2C(=O)N(C)C(=O)N(C)C2=O)cc1 ?
Pf apPOL inh: -5; mHTT CaM bind: 100*

Results for O=C(CN1CCOCC1)Nc1ccc(Cl)cc1C(=O)c1ccccc1 ?
Pf apPOL inh: 74*; mHTT CaM bind: -3

What do the screens show for `COc1ccc(C(=O)N2CCC3(C2)C(=O)Nc2ccc(OC)cc23)cc1` (stereo not given)?
Pf apPOL inh: -3; mHTT CaM bind: 9

How did O=C(CN1C(=O)CN=C(c2ccccc2)c2ccccc21)Nc1cccc(Cl)c1 do in these assays?
Pf apPOL inh: -1; mHTT CaM bind: 27

What do the screens show for `CN(Cc1ccccc1)C(=C(Cl)Cl)/C(=C1\NCCN1Cc1ccc(Cl)nc1)[N+](=O)[O-]`?
Pf apPOL inh: -5; mHTT CaM bind: 65*

How did CCn1cc(C(=O)NCc2ccc3c(c2)OCO3)c2cccnc21 do in these assays?
Pf apPOL inh: -11; mHTT CaM bind: 12

What do the screens show for `CCn1cc(C(=O)NCc2cccc(Br)c2)c2cccnc21`?
Pf apPOL inh: -19; mHTT CaM bind: 58*

What do the screens show for `COc1cc(CNCCc2cccc(Cl)c2)c([N+](=O)[O-])cc1OC`?
Pf apPOL inh: -1; mHTT CaM bind: 57*

How did COc1ccc(NC(=O)CN2C(=O)CN=C(c3ccccc3)c3cc(Cl)ccc32)cc1OC do in these assays?
Pf apPOL inh: -18; mHTT CaM bind: 76*

What do the screens show for `Cc1nccc2c1[nH]c1ccccc12`?
Pf apPOL inh: 11

How did CC(=O)c1cc(CCl)cs1 do in these assays?
mHTT CaM bind: 3

Results for COc1ccc2c(c1)C1(CCN(S(=O)(=O)c3ccccc3)C1)C(=O)N2 (stereo not given) ?
Pf apPOL inh: -10; mHTT CaM bind: 12

How did CN(C)C(CN)c1cn(C)c2ccccc12 (stereo not given) do in these assays?
Pf apPOL inh: 0; mHTT CaM bind: 69*

What do the screens show for `CC(=O)c1cccc(NC(=O)c2cccn(Cc3ccccc3F)c2=O)c1`?
Pf apPOL inh: -7; mHTT CaM bind: 4

What do the screens show for `Cc1cccc(N2CCN(Cc3ccccc3)CC2)c1C`?
Pf apPOL inh: -6; mHTT CaM bind: -15

What do the screens show for `CCC12CN3CC(CC)(CN(C1)C3c1ccccn1)C2O` (stereo not given)?
Pf apPOL inh: -14; mHTT CaM bind: 100*

Results for CC1(C)Cc2c(C#N)c(N3CCNCC3)nc(Cc3ccccc3)c2CO1 ?
Pf apPOL inh: 2; mHTT CaM bind: 3

What do the screens show for `CN(C)C(=O)Oc1ccc2c(-c3cc4cc(Br)ccc4oc3=O)cc(=O)oc2c1`?
Pf apPOL inh: -56; mHTT CaM bind: 7

What do the screens show for `COc1ccc2c(c1)C1(CCN(S(=O)(=O)c3ccc(NC(C)=O)cc3)C1)C(=O)N2C` (stereo not given)?
Pf apPOL inh: 8; mHTT CaM bind: 16

Results for CCOc1ccccc1NC(=O)N1CCC2(C1)C(=O)Nc1ccc(OC)cc12 (stereo not given) ?
Pf apPOL inh: -8; mHTT CaM bind: 21

What do the screens show for `Nc1cc2nc3ccccc3nc2cc1N`?
mHTT CaM bind: 19

How did NCC(CC(=O)O)c1cccnc1 (stereo not given) do in these assays?
Pf apPOL inh: -3; mHTT CaM bind: 0

How did COc1ccc2c(c1)C1(CCN(C(=O)NCc3ccc(C)cc3)C1)C(=O)N2 (stereo not given) do in these assays?
Pf apPOL inh: -5; mHTT CaM bind: 15

How did COc1ccc(/C=C/[N+](=O)[O-])cc1I do in these assays?
Pf apPOL inh: 1; mHTT CaM bind: 72*

What do the screens show for `Cn1c(=O)c2c(c3ccccc31)NC(=S)NN=C2`?
mHTT CaM bind: 97*

How did COc1ccc(CC(=O)N2CCCN(C3CCN(CC4CC4)C3=O)CC2)cc1Cl (stereo not given) do in these assays?
Pf apPOL inh: 2; mHTT CaM bind: 5

Results for CCc1c(C(=O)O)nnn1Cc1ccccc1 ?
Pf apPOL inh: -3; mHTT CaM bind: -6

Results for COc1cc2c(cc1OC)C1c3cc([N+](=O)[O-])ccc3Oc3cc(C#N)c(C#N)cc3N1CC2 (stereo not given) ?
Pf apPOL inh: -2; mHTT CaM bind: 13
